Inconclusive results are not listed. Unmarked numbers belong to inactive results. Activity calls are given as the source filed them. Calls follow the shape of the dose curve; as a rule, active = well fitted inhibition curve with a large enough effect; inconclusive = small, poorly fitted or top-dose-only effect; inactive = flat fitted curve, though single readings scatter.
target: Dual specificity protein kinase CLK4 (Homo sapiens) (UniProt Q9HAZ1); test: Reaction Biology data for inhibitors of CLK4: Probe SAR; settings: Reaction Biology CLK4 kinase assay, 10 uM ATP; series mostly up to 10 µM; activity change, negative = inhibition: at the top concentration
Source text: Alternative splicing of pre-mRNAs plays a major role in the regulation of eukaryotic gene expression. Alternative splicing is now thought to be one of the primary reasons for the complexity of higher organisms leading to an average of three protein isoforms per gene. Aberrant splicing can lead to a number of diseases and is known to play a role in rare genetic diseases such as progeria syndrome. Hutchinson-Gilford Progeria Syndrome (HGPS) is a pediatric premature aging disease caused by a spontaneous mutation in the lamin A/C (LMNA) gene due to a single point mutation in the lamin A gene effecting 1 in 4 million people. To identify both specific splicing modulators of the lamin A gene as well as general splicing modulators, a cell-based HTS assay was developed using a minigene reporter system (AIDs, 1459 & 1487). […] This AID summarizes the characterization of lead compounds in Clk4. NIH Molecular Libraries Probe Production Centers Network [MLPCN] NIH Chemical Genomics Center [NCGC] MLPCN Grant: MH084827 Assay Submitter (PI): Tom Misteli
Compound IC50s were determined at Reaction Biology (http://www.reactionbiology.com) with ten concentration points starting at 10 uM in the assay using a 3-fold dilution series. The control compound staurosporine was also tested in the 10-dose IC50 mode with the same 3-fold serial dilution, again starting at 10 uM. All kinase reactions were performed using 10 uM ATP in the assay. 100% activity was taken from kinase reactions with DMSO alone (the vehicle used for compound stock solutions).

Sequence of Dual specificity protein kinase CLK4 (Homo sapiens) (Q9HAZ1 whole entry, looked up, canonical isoform): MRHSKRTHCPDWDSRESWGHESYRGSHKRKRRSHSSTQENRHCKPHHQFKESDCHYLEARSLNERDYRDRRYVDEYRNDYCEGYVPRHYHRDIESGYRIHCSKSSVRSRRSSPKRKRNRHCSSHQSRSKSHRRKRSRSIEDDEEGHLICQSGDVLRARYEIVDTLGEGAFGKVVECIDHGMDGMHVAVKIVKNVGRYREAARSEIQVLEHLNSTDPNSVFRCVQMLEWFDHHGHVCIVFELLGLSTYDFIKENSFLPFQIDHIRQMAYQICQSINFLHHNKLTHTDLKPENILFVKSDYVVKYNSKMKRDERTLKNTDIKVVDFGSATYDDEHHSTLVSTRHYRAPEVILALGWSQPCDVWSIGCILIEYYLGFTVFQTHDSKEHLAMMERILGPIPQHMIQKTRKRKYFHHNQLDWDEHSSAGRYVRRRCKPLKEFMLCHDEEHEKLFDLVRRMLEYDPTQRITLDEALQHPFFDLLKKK

| Compound | Potency | activity change, negative = inhibition |
| --- | --- | --- |
| COc1ccc(-c2ccnc(NCc3ccc(Cl)c(Cl)c3)n2)cc1 | 91.7 nM (active) | – |
| Cc1c(-c2ccnc(NCc3cccnc3)n2)sc(=O)n1C | 87.8 nM (active) | – |
| Cc1nc(CNc2ncnc3ccc(-c4ccc5c(c4)OCO5)cc23)cs1 | 25 nM (active) | – |
| FC(F)(F)c1cc(Br)cc(Nc2nccc(-c3ccc4c(c3)OCO4)n2)c1 | 85.5 nM (active) | – |
| Clc1ccc(CNc2nccc(-c3ccc4cn[nH]c4c3)n2)cc1Cl | 123 nM (active) | – |
| O=[N+]([O-])c1cc(Nc2nccc(-c3ccc4c(c3)OCO4)n2)cc(C(F)(F)F)c1 | 23.1 nM (active) | – |
| COc1ccc(-c2ccnc(NCc3ccc(Cl)c(Cl)c3)n2)cc1OC | – | -40.9% |
| Brc1cc(Br)cc(CNc2nccc(-c3ccc4c(c3)OCO4)n2)c1 | 9.4 nM (active) | – |
| c1cncc(CNc2nccc(-c3ccc4[nH]ncc4c3)n2)c1 | 60 nM (active) | – |
| Cc1nc(CN(C)c2ncnc3ccc(-c4ccc5[nH]ncc5c4)cc23)cs1 | 37.7 nM (active) | – |
| Clc1cc(Cl)cc(CNc2ncncc2-c2ccc3c(c2)OCO3)c1 | 68.2 nM (active) | – |
| c1cc(-c2ccc3c(c2)OCO3)nc(Nc2ccc3c(c2)OCO3)n1 | 74.8 nM (active) | – |
| c1cncc(CNc2ccnc(-c3ccc4cn[nH]c4c3)n2)c1 | 1290 nM (active) | – |
| Clc1ccc(CNc2nccc(-c3ccc4c(c3)OCCO4)n2)cc1Cl | 13.1 nM (active) | – |
| COc1cccc(-c2ccnc(NCc3ccc(Cl)cc3)n2)c1 | 6810 nM (active) | – |
| Cc1c(-c2ccnc(NCc3ccc(Cl)cc3)n2)sc(=O)n1C | 273 nM (active) | – |
| Clc1ccc(CNc2nccc(-c3ccc4[nH]ncc4c3)n2)cc1Cl | 30.3 nM (active) | – |
| c1nc(NCC2CCCO2)c2cc(-c3ccc4c(c3)OCO4)ccc2n1 (configuration not stated) | 50.1 nM (active) | – |
| Clc1ccc(CNc2ncncc2-c2ccc3c(c2)OCO3)cc1Cl | 526 nM (active) | – |
| c1cncc(CNc2ccnc(-c3ccc4[nH]ncc4c3)n2)c1 | 574 nM (active) | – |
| COc1ccc(-c2ccnc(NCc3ccc(Cl)cc3)n2)cc1 | 319 nM (active) | – |
| Brc1ccc(CNc2nccc(-c3ccc4c(c3)OCO4)n2)cc1Br | 17.7 nM (active) | – |
| COc1cccc(-c2ccnc(NCc3ccc(Cl)c(Cl)c3)n2)c1 | 3860 nM (active) | – |
| FC(F)(F)c1cccc(Nc2nccc(-c3ccc4c(c3)OCO4)n2)c1 | 41.7 nM (active) | – |
| c1cncc(CNc2nccc(-c3ccc4c(c3)OCO4)n2)c1 | 15.9 nM (active) | – |
| Cc1nc(CN(C)c2ncnc3ccc(-c4ccc5c(c4)OCO5)cc23)cs1 | 15.9 nM (active) | – |
| Clc1ccc(CNc2nccc(-c3ccc4c(c3)OCO4)n2)cc1Cl | 14.4 nM (active) | – |

Reference: PubChem BioAssay AID624034 (National Center for Advancing Translational Sciences (NCATS), 2012)
